This is an account of results in PubChem BioAssay (NCI).

Test systems include SR leukemia; RPMI-8226 leukemia; OVCAR-8 ovarian; OVCAR-4 ovarian; SK-OV-3 ovarian; IGROV1 ovarian; OVCAR-3 ovarian; HS 578T breast; NCI/ADR-RES ovarian; T-47D breast; BT-549 breast; MDA-MB-435 melanoma; SW-620 colon; MCF7 breast; HCT-116 colon; HCC-2998 colon; KM12 colon; OVCAR-5 ovarian.
Test in all cases: NCI-60 one-dose screen, 48 h (100 = growth as untreated, 0 = no growth, -100 = all killed)
Common to all, as to settings: 10 µM unless noted

Where “and” joins values, the source holds several entries; their conditions need not be identical. Equal values may be shown once. The panel holds about 83,000 compounds, 20% with a hit somewhere; the sample as a whole holds those more often.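 Single-dose data. Exposure time 48 hours. Values below 10 considered active.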 Some compounds were tested as several samples or in several runs, with calls that do not always agree. Calls of active or inactive are those of the source.

In the case of `CCN(CC)CCCC(C)Nc1cnc(C(=O)Nc2cc(F)cc3cccnc23)cn1` (stereo not given), the growth is 2.84% (active) and 21.7% (inactive) with SR leukemia; 75.1% (inactive) and 2.28% (active) in the test with RPMI-8226 leukemia; 60.5% (inactive) and -43.9% (active) in the test on OVCAR-8 ovarian; 12.2% (inactive) and -83.5% (active) in the test on OVCAR-4 ovarian; 98.3% (inactive) and 25.8% (inactive) in the test on SK-OV-3 ovarian; 41.7% (inactive) and -21.9% (active) in the test on IGROV1 ovarian. The growth is 5.41% (active) and -79.1% (active) with OVCAR-3 ovarian; 69.3% (inactive) and 13.7% (inactive) with HS 578T breast; 66.8% (inactive) and 11.6% (inactive) in the test on NCI/ADR-RES ovarian; 14.3% (inactive) and -49.5% (active) with T-47D breast; 77.4% (inactive) and -40.1% (active) in the test with BT-549 breast; 25.5% (inactive) and 3.24% (active) in the test on MDA-MB-435 melanoma. Also, the growth in the test with SW-620 colon is 24.3% (inactive) and -78.8% (active); in the test with MCF7 breast it was 2.31% (active) and -37.5% (active); with HCT-116 colon, 9.52% (active) and -66.7% (active); in the test with HCC-2998 colon, 66.7% (inactive) and 14.1% (inactive); with KM12 colon, 75.3% (inactive) and -92.3% (active).
For the compound `CC(=O)Nc1cccc2c1CCCC2`, the growth was 104% (inactive) and 109% (inactive) in the test on SR leukemia; 88.8% (inactive) and 99% (inactive) in the test on RPMI-8226 leukemia; 86.5% (inactive) and 104% (inactive) in the test with OVCAR-8 ovarian; 98.8% (inactive) and 105% (inactive) in the test with OVCAR-5 ovarian; 89% (inactive) and 92.3% (inactive) in the test with SK-OV-3 ovarian; 119% (inactive) and 96.2% (inactive) in the test on IGROV1 ovarian. The growth was 107% (inactive) and 108% (inactive) with OVCAR-3 ovarian; 92.8% (inactive) and 110% (inactive) with HS 578T breast; 97.6% (inactive) and 96.9% (inactive) in the test with NCI/ADR-RES ovarian; 92.7% (inactive) in the test with T-47D breast; 97% (inactive) in the test with BT-549 breast; 103% (inactive) and 110% (inactive) in the test on MDA-MB-435 melanoma. For the same compound, the growth is 108% (inactive) and 107% (inactive) in the test with SW-620 colon; 92.1% (inactive) and 91.2% (inactive) in the test on MCF7 breast; 97.5% (inactive) and 102% (inactive) in the test on HCT-116 colon; 99.8% (inactive) and 95.3% (inactive) in the test on HCC-2998 colon; 102% (inactive) and 103% (inactive) in the test on KM12 colon.
Consider `COC(=O)/C=C/c1cc(O)c2c(c1)C(C(=O)OC)C(c1ccc(O)c(O)c1)O2` (stereo not given), for which the growth with SR leukemia was 5.46% (active) and 10.8% (inactive); in the test with RPMI-8226 leukemia, 36% (inactive) and 34.4% (inactive); with OVCAR-8 ovarian, 13.3% (inactive) and 14.7% (inactive); with OVCAR-4 ovarian, 52.9% (inactive) and 43.8% (inactive); in the test on SK-OV-3 ovarian, 43.1% (inactive) and 29.2% (inactive); with IGROV1 ovarian, 44.6% (inactive) and 38.3% (inactive). For the same compound, the growth was -1.91% (active) and 9.26% (active) with OVCAR-3 ovarian; 33.2% (inactive) and 44.9% (inactive) in the test on HS 578T breast; 18.3% (inactive) and 15.8% (inactive) in the test on NCI/ADR-RES ovarian; 84.7% (inactive) and 84.1% (inactive) in the test with T-47D breast; -2.3% (active) and -1.89% (active) in the test on BT-549 breast; 19.4% (inactive) and 29.6% (inactive) in the test on SW-620 colon. Besides, the growth was 15.1% (inactive) and 13.7% (inactive) in the test with MCF7 breast; 8.03% (active) and 7.89% (active) in the test with HCT-116 colon; 27.8% (inactive) and 29.9% (inactive) in the test with HCC-2998 colon; 11.9% (inactive) and 11.7% (inactive) in the test on KM12 colon.
For `COc1ccc2c(=O)cc(-c3ccccc3)[nH]c2c1`, the growth was 4.49% (active) with SR leukemia; 21.8% (inactive) and 2.02% (active) in the test with RPMI-8226 leukemia; 17.5% (inactive) and 8.21% (active) in the test on OVCAR-8 ovarian; 53.1% (inactive) and 36.7% (inactive) in the test on OVCAR-4 ovarian; 5.46% (active) and 23.9% (inactive) in the test on SK-OV-3 ovarian; 33.2% (inactive) with IGROV1 ovarian. The growth was -47.7% (active) and -45.4% (active) in the test on OVCAR-3 ovarian; 31.5% (inactive) and 58.9% (inactive) in the test on HS 578T breast; -12.9% (active) in the test with NCI/ADR-RES ovarian; 50.7% (inactive) and 57.1% (inactive) in the test on T-47D breast; 48.6% (inactive) and 45.1% (inactive) in the test with BT-549 breast; -46.6% (active) and -12% (active) with MDA-MB-435 melanoma. The growth in the test with SW-620 colon is 23.1% (inactive) and 33.3% (inactive); in the test on MCF7 breast it was 18.2% (inactive) and 14.8% (inactive); in the test with HCT-116 colon, 16.7% (inactive) and 8.27% (active); in the test on HCC-2998 colon, 17.4% (inactive) and 2.14% (active); with KM12 colon it was 14.1% (inactive) and 8% (active).
As for `CN(C)CCCN1c2ccccc2Sc2ccc(Cl)cc21`, the growth with SR leukemia is 67.9% (inactive) and 105% (inactive) and 62.2% (inactive); in the test on RPMI-8226 leukemia, 71% (inactive) and 97.9% (inactive) and 103% (inactive); in the test on OVCAR-8 ovarian it was 85.6% (inactive) and 93% (inactive) and 94.2% (inactive); in the test on OVCAR-5 ovarian, 90.8% (inactive) and 113% (inactive) and 95.6% (inactive); in the test with SK-OV-3 ovarian it was 24.1% (inactive) and 76.5% (inactive); in the test on IGROV1 ovarian, 69.7% (inactive) and 63.4% (inactive). Besides, the growth in the test with OVCAR-3 ovarian is 84.2% (inactive) and 112% (inactive) and 83.4% (inactive); in the test with HS 578T breast it was 90.3% (inactive) and 90.2% (inactive) and 89.1% (inactive); in the test with NCI/ADR-RES ovarian, 85% (inactive) and 109% (inactive) and 89.5% (inactive); in the test on T-47D breast it was 77% (inactive) and 105% (inactive) and 87.2% (inactive); in the test on BT-549 breast it was 84.6% (inactive) and 114% (inactive) and 96.2% (inactive); in the test on MDA-MB-435 melanoma it was 21.3% (inactive) and 129% (inactive) and 55.5% (inactive). Further, the growth was 86.3% (inactive) and 102% (inactive) and 83.8% (inactive) in the test with SW-620 colon; 37.8% (inactive) and 101% (inactive) and 66.6% (inactive) in the test on MCF7 breast; 28.1% (inactive) and 110% (inactive) and 59.2% (inactive) in the test with HCT-116 colon; 58.9% (inactive) and 107% (inactive) and 91.1% (inactive) in the test with HCC-2998 colon; 87.7% (inactive) and 114% (inactive) and 100% (inactive) in the test on KM12 colon.
For the compound `CNC(=O)c1cccnc1`, the growth was 87.4% (inactive) with SR leukemia; 112% (inactive) in the test on RPMI-8226 leukemia; 100% (inactive) in the test on OVCAR-8 ovarian; 110% (inactive) in the test with OVCAR-5 ovarian; 108% (inactive) in the test with OVCAR-4 ovarian; 111% (inactive) in the test with IGROV1 ovarian. In addition, the growth is 116% (inactive) in the test with OVCAR-3 ovarian; 107% (inactive) in the test with HS 578T breast; 97% (inactive) in the test on NCI/ADR-RES ovarian; 101% (inactive) with BT-549 breast; 105% (inactive) in the test with MDA-MB-435 melanoma; 106% (inactive) with SW-620 colon. Moreover, the growth in the test on MCF7 breast is 105% (inactive); with HCT-116 colon, 103% (inactive); in the test with HCC-2998 colon, 110% (inactive); in the test on KM12 colon it was 110% (inactive).
As to `Cc1ccc(NCSc2ccc(Cl)cc2)cc1`, the growth with SR leukemia is 62.5% (inactive) and 67.7% (inactive); with RPMI-8226 leukemia, 20.8% (inactive); in the test with OVCAR-8 ovarian, 97.3% (inactive) and 93.2% (inactive); in the test on OVCAR-5 ovarian, 106% (inactive); with SK-OV-3 ovarian, 96.2% (inactive) and 97% (inactive); in the test on OVCAR-3 ovarian, 71.6% (inactive) and 78.9% (inactive). In addition, the growth is 93.7% (inactive) and 102% (inactive) in the test on HS 578T breast; 88% (inactive) and 95.8% (inactive) in the test on NCI/ADR-RES ovarian; 74.3% (inactive) and 62.4% (inactive) with T-47D breast; 63.8% (inactive) and 65.7% (inactive) in the test on MDA-MB-435 melanoma; 86.2% (inactive) and 96.6% (inactive) in the test on SW-620 colon; 86.9% (inactive) and 80.7% (inactive) in the test on MCF7 breast. The growth with HCT-116 colon was 85% (inactive) and 91% (inactive); with HCC-2998 colon, 92.4% (inactive) and 94.9% (inactive); with KM12 colon it was 61.4% (inactive) and 66.5% (inactive).
In the case of `COc1cc(/C=N/Nc2nc3c([nH]2)c(=O)n(C)c(=O)n3C)ccc1O`, the growth in the test on SR leukemia is 89% (inactive) and 85.3% (inactive); with OVCAR-8 ovarian, 103% (inactive) and 108% (inactive); in the test on OVCAR-5 ovarian, 107% (inactive) and 111% (inactive); in the test with OVCAR-4 ovarian, 108% (inactive); in the test on SK-OV-3 ovarian, 104% (inactive) and 109% (inactive); with IGROV1 ovarian, 110% (inactive) and 124% (inactive). The growth in the test with OVCAR-3 ovarian is 122% (inactive) and 110% (inactive); with NCI/ADR-RES ovarian, 109% (inactive) and 111% (inactive); with T-47D breast, 93% (inactive) and 102% (inactive); with BT-549 breast, 103% (inactive) and 112% (inactive); in the test with SW-620 colon, 105% (inactive) and 110% (inactive); in the test on MCF7 breast it was 97% (inactive) and 95.2% (inactive). Further, the growth with HCT-116 colon was 100% (inactive) and 108% (inactive); in the test on HCC-2998 colon it was 102% (inactive) and 124% (inactive); in the test with KM12 colon, 67.6% (inactive) and 79.4% (inactive).
